Shh pathway inh: Hedgehog pathway signaling inhibitors, primary screen, luminescence, Shh-LIGHT2 cells, Gli-luciferase; Shh-LIGHT2 Gli-luciferase reporter, 30 h; inhibition, % (no concentration beside the values); actives 2.1% (n = 22,000);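 active = mean inhibition across valid replicates above about 65%, limit read from the data; inconclusive = mean under the limit, yet half or more replicates past it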;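 also: pathway switched on by Shh-conditioned medium diluted 1 in 25 in low serum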
MITF inhib: inhibitors of MITF, primary screen, MITF inhibitor project, cell-based, luminescence; actives 0.28% (n = 37,000); TRPM1 promoter luciferase, 24 h; inhibition, % (concentration not given with the values); in the data active = inhibition above about 85%; inconclusive = no clear call, values can overlap the other calls; inactive = below about 68%;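 also: human melanocyte line stably carrying TRPM1 promoter luciferase reporter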
YB-1 expr inh: inhibitors of YB-1 gene expression, primary screen, cell-based, fluorescence. AID 434959, 2010. delta delta Cp (YB-1 minus CDIP) (no concentration beside the values). actives 0.37% (n = 30,000). U2OS, qRT-PCR YB-1 vs CDIP delta delta Cp, 16 h; stronger effect = higher value; zero = DMSO, each unit about twofold;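 active = delta delta Cp rounded down to an integer at or above 3, about 3 SD of DMSO wells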;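 also: higher means less YB-1 transcript or more CDIP transcript relative to DMSO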
PD-1 reversal: activators reversing PD-1 mediated T-cell inhibition, primary screen, luminescence, primary human CD4 T cells, PD-L1 beads. activation, % (concentration not given with the values). CellTiter-Glo 96 h. 29,000 tested, under 10 active; call rule not given here;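 also: 0% = median vehicle wells and 100% = positive control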
NOMO-1 viab: NOMO-1 AML cell viability reduction, primary screen, STK33 inhibitor project, CellTiter-Glo luminescence; inhibition, % (no concentration beside the values); AID 2330, 2010; NOMO-1 AML viability, 72 h; actives 7.5% (n = 37,000); in the data active = inhibition above about 80%; inconclusive = no clear call, values can overlap the other calls
* = called active by the depositor; ? = inconclusive; nt = no result shown. A selection: hits, their analogues and other compounds. The true share with any hit is near 7.4%.

SMILES | Shh pathway inh | MITF inhib | YB-1 expr inh | PD-1 reversal | NOMO-1 viab
COc1cc(CO)cc(I)c1OCc1cccc(C(=O)O)c1 | nt | -51 | nt | 1 | 4
COc1cc(C(Nc2ccccn2)c2cc(Cl)c3cccnc3c2O)cc(I)c1O (configuration not stated) | nt | 15 | nt | nt | 25
C[C@@H]1CN([C@@H](C)CO)C(=O)c2cc(NC(=O)Nc3ccc(C(F)(F)F)cc3)ccc2O[C@H]1CN(C)Cc1ccccc1 | 28 | -16 | -0.026 | -3 | 96*
C[C@@H]1CN([C@@H](C)CO)C(=O)c2cc(NC(=O)Nc3ccc(F)cc3)ccc2O[C@@H]1CN(C)Cc1ccc2c(c1)OCO2 | 44 | -2 | 0.1 | 1 | 19
C[C@H]1CN([C@@H](C)CO)C(=O)c2cccc(NC(=O)CCCCCC(=O)Nc3ccccc3N)c2O[C@H]1CN(C)S(=O)(=O)c1ccc(Cl)cc1 | nt | 42 | 0.033 | 0 | 115*
C=CCn1c(=S)sc2c(Sc3nnc(-c4ccco4)o3)ncnc21 | 73* | 67 | 0.63 | -6 | 115*
COc1ccccc1C1CCN(S(=O)(=O)c2ccccc2Br)CC1 | nt | -25 | -0.11 | 0 | -4
CC(C)(CO)NC(=S)NCC1CCCO1 (configuration not stated) | -27 | -8 | -0.1 | -5 | -4
C[C@H]1CN([C@@H](C)CO)C(=O)Cc2cc(NC(=O)Nc3ccc(C(F)(F)F)cc3)ccc2O[C@H]1CN(C)Cc1ccc(-c2ccccc2)cc1 | -2 | 16 | 0.079 | -3 | 128*
COc1ccc(C(=O)Cn2c3ccccc3n3nc(-c4cccs4)nc23)cc1OC | nt | 0 | nt | 0 | 4
O=C1c2ccccc2C(=O)N1CCSc1nnnn1-c1ccccc1 | nt | -7 | nt | 1 | 4
C=C1CCC2(C(=O)O)CCC3(C)C(=CCC4C5(C)C[C@@H](O)[C@H](O)C(C)(CO)C5CCC43C)C2C1C (some centres not stated) | 12 | nt | 0.28 | nt | nt
Cc1ccc([N+](=O)[O-])cc1NC(=O)C1CCCN(S(=O)(=O)c2ccc(F)cc2)C1 (configuration not stated) | nt | 22 | nt | 0 | 16
Cc1ccc(-n2c(=O)c3c4c(sc3n3c(SCC(=O)c5ccc(F)cc5)nnc23)CCCC4)cc1 | nt | -3 | nt | nt | 96*
CCOC(=O)c1cnc2ccc(OCC)cc2c1NC(C)CC (configuration not stated) | 34 | 53 | -0.39 | -21 | 117*
C[C@@H]1CN([C@@H](C)CO)C(=O)c2cccc(NC(=O)C3CCCCC3)c2O[C@H]1CN(C)CC1CCCCC1 | -21 | 13 | 0.097 | nt | 95*
C[C@@H]1CCCCO[C@H](CN(C)Cc2ccc(C(F)(F)F)cc2)[C@@H](C)CN([C@H](C)CO)C(=O)c2cc(NC(=O)C3CCCCC3)ccc2O1 | 66* | 20 | -0.5 | -5 | 72
C[C@H]1CN([C@@H](C)CO)C(=O)Cc2cc(NC(=O)NC3CCCCC3)ccc2O[C@@H]1CN(C)Cc1ccc(Cl)c(Cl)c1 | ? | 3 | -17 | 0 | 105*
Cc1c(C)c(C)c(CSc2ccccc2N)c(C)c1C | nt | -24 | -1 | -2 | 91*
C[C@H]1CN([C@@H](C)CO)C(=O)c2cc(NC(=O)Nc3ccc(F)cc3)ccc2O[C@@H]1CN(C)S(=O)(=O)c1cccs1 | 16 | -14 | 0.49 | -2 | 25
Cc1ccc(S(=O)(=O)N(C)C[C@@H]2Oc3ccc(NC(=O)Nc4ccc5c(c4)OCO5)cc3CC(=O)N([C@H](C)CO)C[C@H]2C)cc1 | -21 | 2 | 0.31 | -2 | -4
Cc1nc(CSc2ncnc3sc(C)c(C)c23)cs1 | nt | -11 | nt | nt | -23
O=C1/C(=C/c2ccc3ccccc3c2)COc2ccccc21 | -81 | -48 | -0.22 | -20 | 113*
CCSc1nccc(-c2ccc3c(c2)CCC(C)(C)O3)n1 | 78* | 46 | -0.36 | 0 | 9
C[C@H](CO)N1C[C@H](C)[C@H](CN(C)Cc2ccc(-c3ccccc3)cc2)Oc2ccc(NS(=O)(=O)c3ccc(F)cc3)cc2C1=O | nt | -7 | -0.015 | nt | 41
SMILES | Shh pathway inh | MITF inhib | YB-1 expr inh | PD-1 reversal | NOMO-1 viab
C[C@H]1CN([C@@H](C)CO)C(=O)Cc2cc(NC(=O)Nc3ccc(C(F)(F)F)cc3)ccc2O[C@H]1CN(C)Cc1ccncc1 | 20 | 23 | 0.12 | -2 | 134*
CC(C)NC(=O)Nc1ccc2c(c1)CC(=O)N([C@H](C)CO)C[C@H](C)[C@H](CN(C)Cc1ccc(C(=O)Nc3ccccc3N)cc1)O2 | nt | 24 | 0.33 | -1 | 126*
CN(C)c1ccc(/C=C2\C(=O)Nc3ccccc32)c2ccccc12 | 7 | 29 | 0.64 | 3 | 86*
C[C@@H]1CN([C@@H](C)CO)C(=O)c2cccc(NC(=O)CCCCCC(=O)Nc3ccccc3N)c2O[C@H]1CN(C)CC1CC1 | nt | 13 | 0.087 | 0 | 128*
C[C@H]1CN([C@@H](C)CO)C(=O)Cc2cc(NS(=O)(=O)c3ccc(F)cc3)ccc2O[C@@H]1CN(C)Cc1ccc(C(F)(F)F)cc1 | 26 | 10 | 0.00088 | nt | 90*
COc1ccc(-c2nnc(SCC(=O)Nc3cccc(F)c3)n2C)cc1 | nt | 19 | nt | 1 | -6
C[C@H]1CN([C@@H](C)CO)C(=O)c2cc(N(C)C)ccc2O[C@@H]1CN(C)Cc1ccc(C(=O)Nc2ccccc2N)cc1 | nt | 29 | -1.2 | -2 | 112*
C[C@@H]1CN([C@H](C)CO)C(=O)c2cccc(NC(=O)Nc3ccc(C(F)(F)F)cc3)c2O[C@H]1CN(C)CC1CC1 | -42 | 26 | -0.48 | nt | 84*
CC1(NC(=S)Nc2ccc(O)cc2)CCS(=O)(=O)C1 (configuration not stated) | nt | 12 | 0.59 | 0 | 20
C[C@@H]1CN([C@H](C)CO)C(=O)c2cccc(NC(=O)c3nc4ccccc4s3)c2O[C@@H]1CN(C)Cc1ccccc1 | 21 | -22 | 0.11 | nt | 55
COc1ccc(-c2cc(=O)c3c(O)c(OC)c(O)c(OC)c3o2)cc1 | -21 | -43 | -0.14 | 0 | 1
C[C@@H]1CN([C@H](C)CO)C(=O)c2cc(NC(=O)Cn3cnnn3)ccc2O[C@H]1CN(C)Cc1ccc(C(=O)Nc2ccccc2N)cc1 | nt | -2 | 0.006 | -1 | 5
C[C@@H]1CN([C@H](C)CO)C(=O)Cc2cc(NC(=O)Nc3ccc(C(F)(F)F)cc3)ccc2O[C@@H]1CN(C)Cc1ccncc1 | -6 | 20 | -0.094 | -3 | ?
C[C@@H]1CN([C@@H](C)CO)C(=O)c2cccc(NC(=O)c3nc4ccccc4s3)c2O[C@@H]1CN(C)Cc1ccc2c(c1)OCO2 | -55 | 11 | -0.59 | -2 | 90*
O=C(O)CCC(=O)Nc1ccc(NC(=O)c2ccccc2)c(Cl)c1 | nt | -33 | nt | 2 | 26
Cc1noc(C)c1S(=O)(=O)Nc1ccc2c(c1)CC(=O)N([C@H](C)CO)C[C@@H](C)[C@H](CN(C)Cc1ccc(Cl)c(Cl)c1)O2 | 15 | -7 | -0.11 | -2 | 97*

High-throughput results (PubChem)
